# Screens deposited in PubChem BioAssay by National Center for Advancing Translational Sciences (NCATS).
# 12-LOX inh – blocks human arachidonate 12S-lipoxygenase; P18054; purified 12hLO, xylenol orange hydroperoxide absorbance; Potency, µM (series often up to 108 µM), without a hit: top-dose activity change, negative = inhibition, actives largely listed as inhibitors; actives 1.1% (n = 580,000); note: potency is the fitted concentration of half-maximal effect
# Target sequence (P18054 whole entry, looked up): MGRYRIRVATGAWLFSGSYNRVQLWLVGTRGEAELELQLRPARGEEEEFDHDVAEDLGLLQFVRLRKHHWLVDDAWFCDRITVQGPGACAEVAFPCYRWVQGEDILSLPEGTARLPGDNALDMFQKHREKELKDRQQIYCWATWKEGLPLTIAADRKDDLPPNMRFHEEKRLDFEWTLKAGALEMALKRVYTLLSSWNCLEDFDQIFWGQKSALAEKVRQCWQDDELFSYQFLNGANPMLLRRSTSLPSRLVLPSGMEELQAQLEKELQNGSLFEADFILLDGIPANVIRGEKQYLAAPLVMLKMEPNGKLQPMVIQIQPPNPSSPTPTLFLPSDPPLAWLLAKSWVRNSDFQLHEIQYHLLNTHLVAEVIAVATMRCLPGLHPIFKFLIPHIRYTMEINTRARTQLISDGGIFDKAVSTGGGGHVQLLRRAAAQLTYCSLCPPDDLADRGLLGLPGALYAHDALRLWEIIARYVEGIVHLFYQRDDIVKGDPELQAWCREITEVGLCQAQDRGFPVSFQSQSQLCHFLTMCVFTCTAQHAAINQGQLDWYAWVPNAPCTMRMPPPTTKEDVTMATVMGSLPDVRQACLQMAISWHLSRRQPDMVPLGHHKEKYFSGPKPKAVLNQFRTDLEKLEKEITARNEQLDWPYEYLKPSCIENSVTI
#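 Purified human 12hLO (150 nM final) in 25 mM Hepes, 0.01% Triton X-100, pH 7.0 was preincubated 15 min at room temperature with compound. Then 40 uM arachidonic acid was added, 30 min. Hydroperoxide was read by Fe-XO absorbance ratio 573/405 nm.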
# TDP1 cell noCPT – qHTS for Inhibitors of human tyrosyl-DNA phosphodiesterase 1 (TDP1): qHTS in cells in absence of CPT; DT40 Tdp1-/- hTDP1 cells, no CPT, ATP luminescence, 48 h; Potency, µM (top dose mostly 46.2 µM), for the others: at the top dose activity change, negative = growth inhibition, hits mostly inhibitors; actives 15% (n = 420,000); AID 686978, 2013; note: potency is the fitted concentration of half-maximal effect; nearly all actives have a fitted effect of over 55% in size
#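 Luminescent ATP content (CellTiter-Glo) served as the growth readout. Knockout chicken DT40 cells expressing human TDP1 were exposed to compounds without camptothecin for a minimum 48 hr at 37 °C.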
# HT1080-NT tox – kills 2HG-producing HT-1080-NT fibrosarcoma cells | HT-1080-NT fibrosarcoma viability, CellTiter-Glo ATP luminescence, 48 h | Potency, µM (top dose mostly 46.1 µM), inactives show at the highest dose activity, negative = less viability, most hits filed as cytotoxic | actives 1.6% (n = 360,000) | AID 686970;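 note: NT is the 2HG producing partner of a matched IDH1 knockdown line; potency is the fitted concentration of half-maximal effect; 0% = DMSO-treated cells and -100% = media-only wells without cells; nearly all actives have a fitted effect of over 55% in size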
#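 HT-1080-NT fibrosarcoma cells (2HG-overproducing), 750 cells/well in RPMI with 5% FBS, dosed after 2 h and incubated 48 h at 37C. CellTiter-Glo luminescence normalized to DMSO and no-cell wells; concentration-response curves fitted and classed.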
# IL1B secr inh – inflammasome signaling inhibition, IL-1 beta readout. THP-1 LPS/ATP IL-1B secretion, AlphaLISA, 16 h; stronger effect = lower value. activity change, % at 57.5 µM. actives 4.7% (n = 360,000); in the data active = activity change below about -50%; inconclusive = mostly about -30% to -49%
#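 THP-1 cells pretreated 1 hr with compounds (up to 57.5 uM final), then stimulated with LPS (250 ng/mL final) plus ATP (1.25 mM final); secreted IL-1B measured by AlphaLISA after 16 hr, decreased signal indicating inhibition.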
# HT1080 IDH1KD tx – toxicity to HT-1080 IDH1 knockdown cells (counter line); HT-1080 IDH1 knockdown viability, ATP luminescence, 48 h; Potency, µM (top dose mostly 46.1 µM), for the others: at the highest dose activity, negative = toxicity, usual class: cytotoxic; actives 2% (n = 360,000);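 note: potency is the fitted concentration of half-maximal effect; 0% = DMSO wells and -100% = cell-free medium wells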
#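 Knockdown cells (IDH1KD HT-1080) received compounds 2 h after plating at 750 cells/well and were kept 48 h at 37 °C in 5% FBS RPMI. A CellTiter-Glo luminescence read gave % activity for curve fitting.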
# DT40 TDP1 CPT – growth inhibition of DT40 Tdp1-/-;hTDP1 cells with camptothecin (screen for TDP1 inhibitors) | chicken DT40 Tdp1-/-;hTDP1 cells + 20 nM CPT, ATP luminescence, 48 h | Potency, µM (series often up to 46.2 µM), inactives show top-dose activity change, negative = growth inhibition, most hits filed as inhibitors | actives 12% (n = 420,000) | AID 686979; note: potency is the fitted concentration of half-maximal effect; nearly all actives have a fitted effect of over 55% in size
#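 Chicken DT40 Tdp1-/- cells complemented with human TDP1, 400 cells/well, exposed to compounds plus 20 nM camptothecin for at least 48 h at 37 C; viability read as ATP content by CellTiter-Glo luminescence.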
# Numbers without * were called inactive; ? = inconclusive; · = no result given; [ ] = dose if it differs, or a comment. The full list was thinned out, with hits kept by preference. Unless noted, calls come from the whole dose curve; as a rule, active = well fitted curve in the direction sought with a large enough effect; inconclusive = small, poorly fitted or top-dose-only effect, or another doubt; inactive = no such curve, though single readings can be large; an effect the other way counts as inactive or inconclusive. Unless noted, % is set by controls: 0 for no effect and ±100 for the full control effect.
SMILES,12-LOX inh,TDP1 cell noCPT,HT1080-NT tox,IL1B secr inh,HT1080 IDH1KD tx,DT40 TDP1 CPT
O=c1/c(=C/c2ccco2)sc2n1CN(c1cccc(Br)c1)CN=2,37%,-13%,0%,-50*,1%,-16%
O=C1NCCCCCCN(C(=O)c2ccco2)[C@H]2C[C@H](c3nc(Cc4ccccc4)no3)C[C@@H]12,5%,·,·,·,·,·
CCCn1c(NC(=O)c2ccccc2Br)nc2ccccc21,14%,23µM*,-17%,5,?,?
COc1ccc(-c2nn(-c3ccccc3)cc2CN(C)CCn2ccnc2C)c(F)c1,5%,?,0%,?,-5%,18µM*
Cc1cc(O)ccc1Nc1nc(-c2cccnc2)cs1,-3%,-52%,-1%,-1,?,-51%
CCN1C(=O)[C@H]2[C@@H](c3ccc(C)cc3)N[C@]3(CCCN(CC4CCCCC4)C3=O)[C@H]2C1=O,?,?,14%,12,10%,-13%
COCC(=O)N1CCN(Cc2nc(C(C)(C)C)no2)CC1,-5%,·,·,·,·,·
COCCOC1CCN(Cc2cn(Cc3ccccc3)nc2-c2cc3ccccc3o2)CC1,-7%,16µM*,0%,-13,-15%,?
COc1ccc([C@H]2CC(=O)C=C(c3ccccc3)C2)cc1OC,-10%,?,0%,?,-2%,?
Cn1c(=O)c2c(ncn2CC(=O)OCc2ccc(C(C)(C)C)cc2)n(C)c1=O,46%,·,·,·,·,·
CC(C)c1ccc(OCC(=O)NCC(c2ccc(Cl)cc2)N2CCOCC2)cc1 (stereo unspecified),4%,18µM*,·,·,·,?
O=c1[nH]c(-c2ccccn2)cc2ccccc12,-10%,-21%,-10%,-56*,-27%,-28%
COc1ccc(N(Cc2cccs2)C(=O)Nc2cccc(Cl)c2)cc1,16µM*,?,·,·,·,?
CCN(CC)CCNC(=O)CCc1ncc(-c2ccc(Cl)cc2)o1,-40%,·,·,·,·,·
O=C(Nc1ccc(N2CCOCC2)cc1)c1cc2c(s1)CCCCC2,-12%,21µM*,-3%,-80*,7.3µM*,23µM*
COc1ccc(NS(=O)(=O)c2ccc3[nH]c4c(c3c2)CCCCCC4)cc1,-23%,?,·,·,·,?
CC(CC(=O)N1CCN(c2cccc(Cl)c2)CC1)S(=O)(=O)c1ccc2c(c1)NC(=O)CO2 (stereo unspecified),2%,2.3µM*,-4%,-14,-4%,4.1µM*
Cc1cc(C)nc(SC2CC(=O)N(c3ccc(C)c(C)c3)C2=O)n1 (stereo unspecified),10%,15µM*,?,64,16µM*,?
O=c1c2ccccc2sn1-c1cccc(Cl)c1,?,2.3µM*,-16%,-102*,?,1.8µM*
CN(C)c1nc(-c2ccccc2)nc2c1CCN(C(=O)c1ccncc1)C2,14%,·,·,·,·,·
CCc1nnc(NC(=O)C2CCN(c3ncnc4sc(C)c(C)c34)CC2)s1,282%,-14%,4%,46,6%,-21%
CNC(=O)/C(C#N)=C/c1cccc(Oc2ccccc2)c1,?,23µM*,-18%,-102*,?,26µM*
O=C(CSc1nnc(SCc2cccc3ccccc23)s1)N/N=C/c1c[nH]c2ccccc12,-16%,16µM*,-19%,31,?,?
CC1=C[C@@H](CO)[C@H](C(C)C)C[C@H]1CC(=O)NCc1cccnc1,8%[176 µM],·,·,·,·,·
Cc1occc1-c1nnc(SCC(=O)Nc2cccc(C(F)(F)F)c2)o1,-16%,·,·,·,·,·
SMILES,12-LOX inh,TDP1 cell noCPT,HT1080-NT tox,IL1B secr inh,HT1080 IDH1KD tx,DT40 TDP1 CPT
COc1cc(OC)c(C(=O)NC23CC4CC(CC(C4)C2)C3)cc1OC,14%,18µM*,-4%,3,-7%,?
COc1ccc2c(C)cc(SCC(=O)Nc3nsc(-c4ccc(C)cc4)n3)nc2c1,140%,-28%,5%,1,6%,-9%
CC1(C)[C@H]2CC[C@@H](CNC(=O)c3cccc4[nH]ccc34)[C@@H]1C2,1%[176 µM],·,·,·,·,·
CC(=O)c1c(C)oc2ccc(N(C(=O)Oc3ccccc3)S(=O)(=O)c3ccccc3)cc12,-8%,10µM*,·,·,·,?
O=C(CNC(=O)c1ccco1)OCC(=O)c1ccc([N+](=O)[O-])cc1,-26%,?,6%,-76*,0%,?
CCc1ccc(S(=O)(=O)c2cn(Cc3ccccc3F)c3cc(OC)c(OC)cc3c2=O)cc1,-1%,?,·,·,·,15µM*
CCOc1cc(/C=N/N=C(N)N)ccc1OCc1ccc(Cl)cc1,?,16µM*,?,-108*,?,15µM*
O=C(c1ccccc1F)N1c2ncnn2C2(CCCCC2)[C@@H]2CCCC[C@@H]21,-20%,?,·,·,·,?
CCc1ccccc1NC(=O)CCCN1C(=O)CCn2nc(-c3cn(C)c4ccccc34)cc21,-19%,-23%,·,·,·,-25%
CCOc1ccccc1-n1nnnc1SCc1nc2ccccc2[nH]1,-5%,·,·,·,·,·
Cc1nn2c(c1-c1ccccc1C(C)C)N(Cc1ccc3c(c1)CCO3)CCC2,4%[176 µM],·,·,·,·,·
CCSc1ncc(Cl)c(C(=O)Nc2ccccc2Cl)n1,0%,?,14%,9,-1%,-13%
C=CCn1c(=O)c2ccccc2n2c(SCc3nc4ccccc4s3)nnc12,8%,16µM*,-4%,7,-6%,?
CC(C)C(=O)/C(C#N)=C\c1ccc(OCc2ccccc2F)cc1,6%,·,·,·,·,·
COC(=O)c1cc(Br)ccc1O,16%,·,·,·,·,·
CC(c1nc2ccccc2c(=O)[nH]1)N1CCN(S(=O)(=O)c2ccc(F)c(Cl)c2)CC1 (stereo unspecified),-1%,?,-20%,-4,-17%,18µM*
